Test results reported in PubChem BioAssay (NCI).
Compounds without any hit were thinned out: in the full panel of roughly 83,000, 20% have a hit.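 Plates (96-well) were seeded with cells, treated with compound at one concentration, and incubated for 48 hours before percent growth was determined.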 Active and inactive are the calls of the source. Rule for the calls: active = growth percent below 10; inactive = the rest.

Tests used:
Test in all cases: NCI-60 one-dose screen, 48 h (100 = growth as untreated, 0 = no growth, -100 = all killed)
Details in all cases: 10 µM unless noted
[1] = test system: T-47D breast
[2] = test system: BT-549 breast
[3] = test system: MDA-MB-435 melanoma
[4] = test system: SW-620 colon
[5] = test system: MCF7 breast
[6] = test system: HCT-116 colon
[7] = test system: HCC-2998 colon
[8] = test system: KM12 colon

Measured: growth

CCOC(=O)NCCc1ccccc1
inactive: [1] 106% | [2] 108% | [3] 108% | [4] 99.2% | [5] 99.1% | [6] 108% | [7] 90.3% | [8] 108%

CN1C(=O)N(C)C2Nn3c(s/c(=C\c4ccccc4)c3=O)=NC21 (stereo not drawn)
inactive: [1] 98.2% | [2] 97.1% | [3] 85.9% | [4] 96.9% | [5] 87.1% | [6] 88.8% | [7] 104% | [8] 97.5%

CN1CCN(CC(=O)N2c3cccc4cccc(c34)N(C(=O)CN3CCN(C)CC3)C2c2cn(-c3ccccc3)nc2-c2cccc([N+](=O)[O-])c2)CC1
active: [1] -75.8% | [3] -42.6% | [4] -26.4% | [5] -71.1% | [6] -58.2% | [7] -52.9%
inactive: [2] 71.2% | [8] 26%

COc1ccc(CNC(=O)C(=O)[C@H](Cc2ccccc2)NC(=O)c2[nH]c3ccccc3c(=O)c2C)cc1
inactive: [1] 101% | [2] 115% | [3] 100% | [4] 97.3% | [5] 94.3% | [6] 101% | [7] 110% | [8] 101%

CCC(C)(c1cc(C(C)(C)C)c(O)c(C(C)(C)C)c1)c1cc(C(C)(C)C)c(O)c(C(C)(C)C)c1
inactive: [1] 84.2% | [2] 104% | [3] 105% | [4] 102% | [5] 92.5% | [6] 99.2% | [7] 110% | [8] 100%

COc1ccc([C@H]2c3cc(OC)c(OC)cc3C=C(C=O)C2CO)cc1OC (stereo partly drawn)
active: [3] -24%
inactive: [1] 45.2% | [2] 58.6% | [4] 21.5% | [5] 18.5% | [6] 23.8% | [7] 58.4% | [8] 21%

COc1cccc(Cc2nn3cc(-c4ccccc4)nc3s2)c1
inactive: [1] 91.2% | [2] 91.6% | [3] 79.2% | [4] 30.6% | [5] 27.5% | [7] 104% | [8] 88.8%
active: [6] 2.81%

S=c1nc(-c2ccccc2)oc(=NC2CCCCC2)n1C1CCCCC1
active: [4] 5.42%
inactive: [1] 35.4% | [2] 82.4% | [3] 67.9% | [5] 12.7% | [6] 18.5% | [7] 73.7% | [8] 10.7%

Cc1cc(=O)[nH]c(=O)n1Cc1cn(-c2c3ccccc3nc3ccccc23)nn1
active: [1] -5.49% | [5] 2.54%
inactive: [2] 90% | [3] 95.6% | [4] 83.9% | [6] 63.1% | [7] 62.5% | [8] 98.6%

O=C1CSC(c2c(Cl)cccc2Cl)N1c1nc(Cl)cc(=O)[nH]1 (stereo not drawn)
inactive: [1] 104% | [2] 228% | [3] 111% | [4] 102% | [5] 107% | [6] 103% | [7] 102% | [8] 112%

COc1ccc(CN2c3ccccc3Sc3ccccc32)c(F)c1
active: [3] -51%
inactive: [1] 11.9% | [2] 56.5% | [4] 10.3% | [5] 22.6% | [6] 15.7% | [7] 61.6% | [8] 25.8%

Cc1cc(C)c(-c2c(N)cc(Br)cc2Br)c(N)c1
active: [3] -25.8%
inactive: [1] 54.6% | [2] 69.6% | [4] 48.5% | [5] 21.4% | [6] 23.5% | [7] 75.1% | [8] 40.5%

CCCSc1nc2ccc(C)cc2cc1/C=[N+](\[O-])c1ccccc1
inactive: [1] 56.6% | [2] 42.1% | [4] 22.7% | [5] 21.8% | [7] 98.2% | [8] 25%
active: [3] -24.1% | [6] 9.07%

NC(=O)Nc1ccc2ncnc(Nc3ccc(Cl)cc3)c2c1
inactive: [1] 61.6% | [2] 92.4% | [3] 97.8% | [4] 99.1% | [5] 86.5% | [6] 96.4% | [7] 97.9% | [8] 98.5%

COc1cccc2nc3n(c12)C(c1c(F)cccc1F)SC3 (stereo not drawn)
inactive: [1] 104% | [2] 108% | [3] 106% | [4] 106% | [5] 104% | [6] 93.8% | [7] 99.9% | [8] 100%

COc1ccc(C(=O)C[C@]2(O)C(=O)Nc3c(Cl)ccc(Cl)c32)cc1
active: [3] -40.9%
inactive: [1] 29.9% | [2] 49.8% | [4] 21.4% | [5] 19.7% | [6] 17% | [7] 23.1% | [8] 47.6%

NCCNc1nc2ccccc2c2c(=O)c3cc(F)ccc3sc12
inactive: [1] 88.7% | [2] 92.5% | [3] 58.6% | [5] 52.6% | [6] 22% | [8] 34.5%
active: [4] -29.1% | [7] 4.32%

CCCCCCCCCCCCCCCCCCOc1ccccc1CCCOP(=O)(O)OCC[N+](C)(C)C
inactive: [1] 87.8% | [2] 77.4% | [3] 91.6% | [4] 69.2% | [5] 60.5% | [6] 44.9% | [7] 50.9% | [8] 13.2%

C#C[C@]1(O)CC[C@H]2[C@@H]3CC=C4c5sc(Nc6cc(F)ccc6F)nc5CC[C@]4(C)[C@H]3CC[C@@]21C
active: [1] -16.6% | [3] -28.2% | [4] -61.1% | [5] -23.8% | [6] -44.2% | [7] -78.8% | [8] -41.2%
inactive: [2] 12.3%

CCOC(=O)CCN(C(=O)Nc1ccccc1)C1CCCCC1
inactive: [1] 104% | [2] 118% | [3] 106% | [4] 102% | [5] 98.4% | [6] 102% | [7] 74.8% | [8] 108%

O=C(CCOCCNC(=O)COc1ccc2c(c1)OCC(c1ccc(F)cc1)C2=O)NCCCC(O)(P(=O)(O)O)P(=O)(O)O (stereo not drawn)
inactive: [1] 101% | [2] 105% | [3] 102% | [4] 101% | [5] 89% | [6] 101% | [7] 98% | [8] 100%

CC/C=C\C[C@@H]1C/C=C2/C(=O)C=C[C@H]2C/C=C\CCCC(=O)O1
active: [2] -55.7% | [3] -59.1% | [4] -65.1% | [5] -9.37% | [6] -93.5% | [7] -83.3% | [8] -92.3%
inactive: [1] 10.3%

O=C(Nc1ccc(OS(=O)(=O)c2ccc(F)cc2)cc1)c1ccc(Cl)cc1
inactive: [1] 78.1% | [2] 97.4% | [3] 117% | [4] 108% | [5] 92.9% | [6] 95.5% | [7] 106% | [8] 103%

CCCCC[C@H](O)C/C=C1/C(=O)C=C[C@@H]1C/C=C\CCCC(=O)OC
inactive: [1] 69.3% | [2] 35.3% | [4] 16.1% | [5] 18.6% | [6] 13% | [7] 77.8% | [8] 16.5%
active: [3] -9.31%

O=C(O)c1cn(C2CC2)c2cc(N3CCN(C(=O)Nc4nc(-c5ccccc5)cs4)CC3)c(F)cc2c1=O
active: [5] 7.78%
inactive: [1] 23.2% | [2] 10.3% | [3] 21% | [4] 29.4% | [6] 17.5% | [7] 34.4% | [8] 13.8%

O=C(N/N=C/[C@H](O)[C@@H](O)[C@@H](O)[C@H](O)CO)c1ccc(NC(=O)c2cccnc2)cc1
inactive: [1] 100% | [2] 106% | [3] 106% | [4] 108% | [5] 94.8% | [6] 108% | [7] 117% | [8] 106%

COc1cc(C2CC(c3cccc(Br)c3)=NN2C(C)=O)cc(OC)c1OC (stereo not drawn)
active: [2] -8.75% | [3] -51.2% | [7] -31%
inactive: [1] 69.7% | [4] 24.8% | [5] 22.8% | [6] 17.2% | [8] 16.9%

C=CCc1cc(C)ccc1NC(C(=O)NCC(=O)OC)c1ccccc1 (stereo not drawn)
inactive: [1] 77.2% | [2] 93.7% | [3] 101% | [4] 117% | [5] 89.8% | [6] 101% | [7] 98.7% | [8] 99.4%

COc1ccc(-n2c(N)c(-c3nc4ccccc4[nH]3)cc(C#N)c2=O)cc1
inactive: [1] 77.8% | [2] 75.1% | [3] 99.3% | [4] 106% | [5] 87.7% | [6] 88.2% | [7] 108% | [8] 99.9%

CCOc1ccc2nc(SCc3nc4n(n3)S(=O)(=O)c3ccccc3N4C)sc2c1
active: [2] -10.6% | [8] 7.52%
inactive: [1] 45.2% | [3] 60.8% | [4] 14% | [5] 47.3% | [6] 19.1% | [7] 28.5%

CC(=O)OC[C@H]1OC(Sc2sc(C(=O)c3ccc(Cl)cc3)c(N)c2-c2nc3ccccc3s2)[C@H](OC(C)=O)[C@@H](OC(C)=O)[C@@H]1OC(C)=O (stereo partly drawn)
inactive: [1] 89.5% | [2] 98.5% | [3] 96.5% | [4] 82.7% | [5] 82.1% | [6] 50.8% | [7] 109% | [8] 89.3%
